We go through 40 compounds from PubChem BioAssay (NCATS).

SMILES strings stand for the structures. Records with an inconclusive call do not appear. Entries that show only a call come without a potency. Active and inactive are the calls of the source. Calls come from the whole dose curve; as a rule, active = well fitted cell-killing curve with a large enough effect; inconclusive = small, poorly fitted or top-dose-only effect; inactive = flat fitted curve, though single readings scatter. Square brackets hold non-standard residues; d marks the D form. Peptide text beside a SMILES is read from it. ξ: configuration not given here. ξL = CC(C)CC(N)C(=O)O
Potency is the fitted concentration of half-maximal effect.

This assay in a line: COV-362 Cancer Cell Toxicity qHTS against the NCATS CANVASS Library (AID 1347352). The following applies: COV-362 viability, CellTiter-Glo luminescence, 72 h; series mostly up to 38.3 µM. An excerpt: Natural products and their derivatives continue to be wellsprings of nascent therapeutic potential. However, many laboratories have limited resources for biological evaluation, leaving their previously isolated or synthesized compounds largely or completely untested. To address this issue, the Canvass library of natural products was assembled (https://tripod.nih.gov/canvass), in collaboration with academic and industry researchers, for quantitative high-throughput screening (qHTS) across a diverse set of cell-based and biochemical assays. The pure (>85% purity by liquid chromatography/mass spectrometry [LC/MS]) Canvass library of 346 natural products were submitted by 45 academic laboratories and companies around the world. We collected pure natural products to circumvent deconvolution and structure elucidation due to time and resource limitations. The library was formatted into 1536-well plates and evaluated in 50 qHTS (in an 11-pnt concentration series) bioassays with broad scope of disease-relevant mechanisms. The resulting data set from 50 different assays was then systematically analyzed to identify overall trends and specific natural products with interesting biological activities. Reported herein are the results of each individual qHTS and their corresponding assay protocol. National Center for Advancing Translational Sciences (NCATS), Rockville, MD National Institute of Health (NIH), Bethesda, Maryland
Cancer Cell Toxicity COV-362, OV-KATE, OV-SAHO, UWB1.289, UWB1.289-WTBRCA1, HEK-293, HPAF-II, Panc-1005, SW1088, and U-118MG-screen protocol. 1. In a 1536 well, white solid bottom tissue culture plates (Corning 7494), corresponding cells (COV-362, OV-KATE, OV-SAHO, UWB1.289, UWB1.289-WTBRCA1, HEK-293, HPAF-II, Panc-1005, SW1088, or U-118MG) were dispensed in each well at a final concentration of 1000 cells / well (6uL volume) using the Multidrop Combi (Thermo Fisher Scientific) dispenser. 2. The plates were incubated for 4 hours at 37 degrees C/5% CO2/95% Rh. 3. Compounds were pin transferred (~23nL volume) via Wako Pin-tool (Wako Automation, Richmond VA) equipped with a 1536 pin head. The assay plates were treated with compounds in an 11-pnt concentration series with a final concentration range of […] to 85uM. 4. Bortezomib was used as a single dose control (0.5mM column 4, rows 1 - 32) at a final concentration of 1.9uM and as a 16pnt titration (1mM; 1:2 dilution; 16-points; n = 2; column 3, rows 1 - 32) with final concentration range of 0.1nM - 3.8uM. 5. The assay plates were incubated for 72 hours at 37 degrees C/5% CO2/95% Rh. 6. 3uL CellTiter-Glo detection reagent was then added to the plates (columns 2 - 48, rows 1 - 32) and incubated at room temperature for additional 15min. 7. Luminescence signal was acquired via the ViewLux plate reader (PerkinElmer) using a clear filter, 2 second exposure and 2x binning settings.
(Quantitative high-throughput screening tests each substance at several concentrations.)
On to `C/C=C(/C)c1cc(O)c(C)c2c1Oc1cc(O)cc(C)c1C(=O)O2`, for which the Potency result is “inactive”.
With `COC(=O)[C@@]12Oc3cccc(O)c3C(O)=C1C(=O)C[C@H](C)[C@H]2O`, the Potency entry was “inactive”.
As to `CO/C=C/C(=O)c1cc2cnc3c(N)cc(=NC(=O)C(C)C)c([nH]1)c23`, the Potency is 0.211 µM (active).
For `COc1c(O)cc(O)c2c(=O)cc(-c3ccccc3)oc12`, the Potency result is “inactive”.
Take `CC(C)=CCCC(C)(O)[C@H]1CC=C(C)C(O)C1` (stereo not given in full): the Potency entry was “inactive”.
`Cc1cc(O)cc2c1C(=O)c1c(O)cc(O)cc1C2=O`: the Potency result is “inactive”.
With `COC(=O)[C@@]1(C)CCC[C@]2(C)c3cc(OC)ccc3CC[C@@H]12`, the Potency result is “inactive”.
The same measure for `CO[C@@H](C[C@@H](C)[C@@H](O)/C=C/C=C/CNC(=O)C(C)(C)[C@H](O)\C(C)=C/C=C\C=C\Cc1cnco1)[C@]1(O)[C@@H](C)C(=O)N(C)[C@@]12COC2=O`: “inactive”.
Consider `CC(C)=CCC[C@]12c3cc4c(cc3CC[C@@]1(C)[C@H](C)CC[C@@H]2O)[nH]c1ccccc14`, for which the Potency result is “inactive”.
As for `CC(C)=CCC[C@]1(C)[C@H]2CC(=O)[C@@]3(CO3)[C@@H]1C2`, the Potency entry was “inactive”.
Consider `CN1CC[C@@]2([C@@]34CCN(C)[C@@H]3Nc3ccccc34)c3ccccc3N[C@@H]12`, for which the Potency result is “inactive”.
Under `C[C@H]1C=C[C@H]2CCCC[C@@H]2[C@H]1C(=O)[C@H]1CC2=C(C(=O)O)CCN2C1=O` stands “inactive”; under `CN1CC[C@@]23c4ccccc4N[C@@H]1[C@@]21CCN(C)[C@@H]3Nc2ccccc21`, “inactive”.
In the case of `CCC(=O)CCCCC[C@@H]1NC(=O)[C@H]2CCCCN2C(=O)[C@H](C(C)C)NC(=O)[C@H](Cc2cn(OC)c3ccccc23)NC1=O`, the Potency was 18.8 µM (active).
Under `C[C@]12CC[C@]3(C1)[C@H](CC2=O)C[C@@H](OC(=O)c1ccccc1)[C@H]1[C@](C)(C(=O)O)CCC[C@@]13C` stands “inactive”; under `C[C@@]12CCC[C@@](C)(C(=O)O)[C@H]1C[C@@H](O)[C@@]13C[C@@H](CC[C@@H]21)[C@](C)(O)C3`, “inactive”; under `C/C=C(/C)c1c(Cl)c(O)c(C)c2c1Oc1c(Cl)c(O)c(Cl)c(C)c1C(=O)O2`, “inactive”.
Take `C[C@H]1CCC2(OC1)O[C@H]1C[C@H]3[C@@H]4CC(=O)[C@]5(O)C[C@H](O)CC[C@@]5(C)[C@H]4CC[C@@]3(C)[C@H]1[C@H]2C` (stereo not given in full): the Potency result was “inactive”.
In the case of `O=C1OC(CCO)c2cccc(O)c21` (stereo not given), the Potency result is “inactive”.
On to `O=Cc1ccc2n1C[C@]1(OC2)O[C@H](CO)[C@@H](O)[C@@H]1O`, for which the Potency entry is “inactive”.
The same measure for `C/C=C1/C2=CCCN3C(=O)O[C@H]([C@H]1O)[C@H]23`: “inactive”; for `CC[C@@H](C)[C@H]1NC(=O)C(CC(C)C)NC(=O)[C@@H](CC(C)C)NC(=O)[C@H](Cc2c[nH]c3ccccc23)NC(=O)CNC(=O)[C@@H](CC(N)=O)NC1=O` (stereo partly drawn) (cyclo(GW[dL][ξL][dI][dN])): “inactive”; for `C/C(=C\[C@@H](C)CC/C=C/CC/C=C/C(=O)O)[C@@H](O)[C@H](C)C(=O)CCCC1CC(=O)NC(=O)C1`: “inactive”.
With `COc1ccc([C@@H]2c3cc4c(cc3C(=O)C(C)C2C)OCO4)cc1OC` (stereo not given in full), the Potency entry was “inactive”.
Turning to `COC(=O)[C@]1([C@H]2CCC(=O)O2)CC(=O)c2c(O)cc(C)cc2O1`, the Potency result was “inactive”.
Under `CC(CCC[C@]1(C)C(=O)C=C[C@@]23C[C@]4(C)O[C@@H](C[C@@H]4[C@H]2O)C31)C(=O)O` (stereo not given in full) stands “inactive”; under `O=C1c2c(O)cc(O)cc2OC(c2ccc(O)cc2)C1O` (stereo not given), “inactive”.
Under `COC12OC1(C13OC1(OC)C(=O)c1cc4cc(C)oc(=O)c4c(O)c1C3O)C(O)c1c(cc3cc(C)oc(=O)c3c1O)C2=O` (stereo not given) stands “inactive”.
In the case of `COc1cc(/C=C/C(=O)OC[C@@H](Cc2ccc(O)c(OC)c2)[C@@H](COC(=O)/C=C/c2ccc(O)c(OC)c2)Cc2ccc(O)c(OC)c2)ccc1O`, the Potency is 18.8 µM (active).
The same measure for `C=C[C@](Cl)(CBr)CCC=C(C)C`: “inactive”; for `CC(=O)O[C@H]1c2ccccc2-c2c3c(cc4c2[C@@H]1N(C(C)=O)CC4)OCO3`: “inactive”; for `O=C1CC(c2ccc(O)cc2)Oc2ccccc21` (stereo not given): “inactive”.
For the compound `COc1cc2c(c(O)c1O)C(=O)c1c(coc1C)C2=O`, the Potency was 13.3 µM (active).
Regarding `C=C[C@]1(C)CC[C@@H]([C@H](C)C(=O)CC=C(C)C)O1`, the Potency result was “inactive”.
On to `C[n+]1cc2cc(C(N)=O)[nH]c3c(=N)c(Cl)c(N)c1c23`, for which the Potency result was “inactive”.
Take `O=c1cc(-c2ccc(O)c(O)c2)oc2cc(O[C@@H]3O[C@H](CO)[C@@H](O)[C@H](O)[C@H]3O)cc(O)c12`: the Potency result is “inactive”.
Turning to `C=CC(CCCCC)C1C(=O)NC(=O)C1C(=O)C1C2C(C)CC(C(=O)O)CC2CC1(O)C(=O)/C=C/C` (stereo not given), the Potency entry is “inactive”.
Regarding `C=C[C@]1(C)CC[C@@H]([C@H](C)C(=O)/C=C/C(C)(C)O)O1`, the Potency entry was “inactive”.
The same measure for `C=C(C)CC[C@H](Cc1c(O)cc(O)c2c1O[C@H](c1ccc(O)cc1)CC2=O)C(=C)C`: “inactive”; for `CC(C)[C@]12CC[C@@]3(C)[C@H](C)CC[C@H](O)[C@@]3(CC1)c1cc3c(cc12)[nH]c1ccccc13`: “inactive”.
